Compound activity from PubChem BioAssay.
In the library only some 12% were active in any assay of this set; here they are far more common.
Sfp inh = Sfp phosphopantetheinyl transferase inhibition; Q9F4F7; Biochemical Sfp PPTase activity, qHTS; Potency, µM, inactives show largest response in the series, negative = inhibition, usual class: inhibitors; 310,000 compounds, 3.5% hits;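 further: the enzyme is Sfp with the accession as filed and its product quenches rhodamine fluorescence; 0% = enzyme reaction without inhibitor and -100% = no enzyme wells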
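After 15 min at room temperature with compound, 15 nM Sfp received 5 uM rhodamine-CoA plus 12.5 uM BHQ-2-ybbR (50 mM Hepes pH 7.6, 10 mM MgCl2). Rate came from the fluorescence difference over 30 min, ex 525/em 598 nm.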
JMJD2A Tudor inh = JMJD2A Tudor domain (human) inhibition. AlphaScreen JMJD2A-Tudor / H3K4me3 peptide binding. O75164. 390,000 compounds, 4.4% hits. Potency, µM (titrated, usually from 114 µM), for the others: top-dose activity change, negative = inhibition, usual class: inhibitors. AID 504339; further: on the % scale 0 is the no-effect control and ±100 the full control effect; nearly all actives have a fitted effect of over 50% in size
L3MBTL1 inh = blocks human L3MBTL1; Q9Y468; 230,000 compounds, 0.66% hits; Potency, µM (top dose mostly 57.1 µM), inactives show at the top dose activity, negative = inhibition, hits mostly inhibitors; AID 485360; AlphaScreen L3MBTL1–H3K9me1 peptide binding; further: on the % scale 0 is the no-effect control and ±100 the full control effect; nearly all actives have a fitted effect of over 60% in size
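Read-out is AlphaScreen signal from streptavidin donor and nickel chelate acceptor beads (10 ug/mL final each) bridging L3MBTL1 (50 nM) and biotinylated K9-monomethylated H3(1-15) peptide (75 nM), after 30 min compound exposure at room temperature.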
BAZ2B block = BAZ2B (human) inhibition; Q9UIF8; AlphaScreen BAZ2B-H3K14Ac peptide displacement; Potency, µM (top dose mostly 114 µM), inactives show at the highest dose activity change, negative = inhibition, actives largely listed as inhibitors; 360,000 compounds, 4.4% hits; AID 504333; further: on the % scale 0 is the no-effect control and ±100 the full control effect; nearly all actives have a fitted effect of over 60% in size
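AlphaScreen displacement of biotin-H3(5-23)K14Ac peptide (50 nM final) from BAZ2B (50 nM final) in PBS pH 7.4, 0.01% Tween-20; complex preformed 30 min RT, then compounds (top 110 uM) 30 min RT, beads 20 min dark.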
HP1b binding inh = HP1-beta chromodomain-methylated histone interaction inhibition; P83916; AlphaScreen HP1-beta / biotin-H3K9me3 peptide binding; Potency, µM (top dose mostly 114 µM), for inactives: top-dose activity change, negative = inhibition, usual class: inhibitors; 390,000 compounds, 0.56% hits; further: nearly all actives have a fitted effect of over 70% in size
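AlphaScreen: HP1-beta (50 nM) preformed 30 min with biotin-H3(1-18)K9me3 peptide (50 nM) in PBS pH 7.4, 0.01% Tween-20. Compound added for 30 min at RT, then streptavidin donor/nickel chelate acceptor beads (10 ug/mL) for 30 min.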
G9a block = inhibitors of human histone lysine methyltransferase G9a; Q96KQ7; G9a H3K9 monomethylation, AlphaScreen, 2 h; Potency, µM (top dose mostly 102 µM), without a hit: at the top dose activity, negative = inhibition, actives largely listed as inhibitors; 350,000 compounds, 8.8% hits; AID 504332; further: on the % scale 0 is the no-effect control and ±100 the full control effect; nearly all actives have a fitted effect of over 75% in size
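Enzyme 20 nM + cpd, 15 min RT; add b-H3K9 pep 500 nM / SAM 20 uM; 2 h RT; anti-H3K9me1 Ab 0.5 ug/mL + SA donor / anti-rabbit acceptor beads 20 ug/mL each, 10 min; AlphaScreen read.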
The depositor's hits bear a star; ! = not confirmed by another sample; [ ] = remark or other dose. The call rests on the fitted dose curve; in most records, active means well fitted curve in the direction sought with a large enough effect; inconclusive means small, poorly fitted or top-dose-only effect, or another doubt; inactive means no such curve, though single readings can be large; an effect the other way counts as inactive or inconclusive. Potency means the concentration at half of the fitted maximal effect.

How did CCN(CC)CCn1c2c(c(SCC(=O)Nc3cccc4ccccc34)nc1=O)CCC2 do in these assays?
JMJD2A Tudor inh: -12%; L3MBTL1 inh: 1%; BAZ2B block: 2%; HP1b binding inh: 4%; G9a block: inconclusive

How did CC(C)CCn1c(SCC(=O)Nc2ccccc2C(F)(F)F)nc2nccnc2c1=O do in these assays?
Sfp inh: inconclusive; JMJD2A Tudor inh: -27%; BAZ2B block: 79µM*; HP1b binding inh: 12%; G9a block: 6.3µM*

How did Cc1cc(C(=O)NNC(=S)Nc2ccccc2)nn1C do in these assays?
Sfp inh: 14%; JMJD2A Tudor inh: -13%[11.4 µM]; L3MBTL1 inh: -2%; BAZ2B block: 3%; HP1b binding inh: 80%; G9a block: 32µM*

Results for COc1ccc(C2C(C(=O)Nc3cccnc3)=C(C)Nc3nc(SCc4ccccc4)nn32)cc1 (configuration not stated) ?
JMJD2A Tudor inh: -15%; BAZ2B block: inconclusive; HP1b binding inh: 5%; G9a block: 2%[59 µM]

What do the screens show for `CCOC(=O)c1c(NC(=O)CCC(=O)O)sc2c1CCCCC2`?
Sfp inh: inconclusive; JMJD2A Tudor inh: inconclusive; L3MBTL1 inh: -5%; BAZ2B block: -5%; HP1b binding inh: inconclusive; G9a block: 7.9µM*

Results for Cc1ccc([N+](=O)[O-])cc1NC(=O)c1ccc(CSc2ccccc2)cc1 ?
Sfp inh: 32µM*; JMJD2A Tudor inh: -12%; L3MBTL1 inh: -9%; BAZ2B block: -5%; HP1b binding inh: 25%; G9a block: inconclusive

What do the screens show for `COc1ccc(Oc2ncnc3c2oc2ccccc23)cc1`?
JMJD2A Tudor inh: 5%; BAZ2B block: 2%; HP1b binding inh: 46%; G9a block: 11%[59 µM]

How did CCC(=O)N(Cc1ccco1)c1nc(-c2ccc(OC)cc2)cs1 do in these assays?
Sfp inh: 9%; JMJD2A Tudor inh: -16%; L3MBTL1 inh: inconclusive; BAZ2B block: -4%; HP1b binding inh: 22%; G9a block: 8%[59 µM]

Results for CCCN1CNc2c(c(=O)[nH]c(=S)n2CCC(C)(C)C)C1 ?
JMJD2A Tudor inh: -5%; HP1b binding inh: 15%

Results for O=C(O)CCc1cc(F)c(S(=O)(=O)N2CCN(S(=O)(=O)c3ccc4c(c3)OCCO4)CC2)cc1F ?
JMJD2A Tudor inh: -5%

What do the screens show for `COc1cc(-c2nc3ccc(N4CCN(C)CC4)cc3[nH]2)cc(OC)c1OC`?
Sfp inh: -9%; JMJD2A Tudor inh: -5%; L3MBTL1 inh: -12%; BAZ2B block: -35%; HP1b binding inh: 5%; G9a block: 40µM*

What do the screens show for `O=C(NC(=S)Nc1ccc(S(=O)(=O)Nc2nccs2)cc1)c1ccc(F)cc1`?
Sfp inh: -17%; JMJD2A Tudor inh: -34%; L3MBTL1 inh: -9%; BAZ2B block: inconclusive; HP1b binding inh: -24%; G9a block: 10µM*

Results for Cc1ccc(NC(=S)Nc2ccc3[nH]c(=O)[nH]c3c2)cc1 ?
Sfp inh: inconclusive; JMJD2A Tudor inh: -7%[11.4 µM]; L3MBTL1 inh: -6%; BAZ2B block: -21%; HP1b binding inh: -15%; G9a block: 50µM*

Results for Cc1c(C(=O)NCc2ccc(OC(C)C)cc2)sc2ncnc(N(C)C3CCCCC3)c12 ?
JMJD2A Tudor inh: -18%; BAZ2B block: -7%; HP1b binding inh: 26%; G9a block: 2%[59 µM]

What do the screens show for `CS(=O)(=O)OCC(O)C(O)COS(C)(=O)=O` (configuration not stated)?
Sfp inh: 2%; G9a block: -20%[12.7 µM]

What do the screens show for `Cc1ccc(-n2nc3c(=O)n(CC(=O)NCC(C)c4ccccc4)nc(C)c3c2C)cc1` (configuration not stated)?
JMJD2A Tudor inh: -8%; BAZ2B block: -7%; HP1b binding inh: 26%; G9a block: -28%[59 µM]

What do the screens show for `CC1(C)C2CCC(C2)C1(C)NC(=O)CNCc1cccs1` (configuration not stated)?
Sfp inh: 89µM*; JMJD2A Tudor inh: 25µM*; L3MBTL1 inh: 5%; HP1b binding inh: inconclusive; G9a block: 11µM*

Results for COc1ccc(Cc2nnc(Nc3ccccc3)s2)cc1Br ?
Sfp inh: 2%; JMJD2A Tudor inh: -20%; BAZ2B block: -3%; HP1b binding inh: 34%; G9a block: 12%

What do the screens show for `CN1C(=O)/C(=C/c2cn(CC(=O)N3CCCCC3)c3ccccc23)c2ccccc21`?
Sfp inh: 2%; BAZ2B block: inconclusive; G9a block: 11µM*

How did CCc1ccc(Nc2cc(C)nc3ncnn23)cc1 do in these assays?
Sfp inh: -3%; JMJD2A Tudor inh: -10%; L3MBTL1 inh: 4%; BAZ2B block: 1%; HP1b binding inh: 25%

What do the screens show for `Cc1ccc(-n2ncc(C(=O)N3CCN(C4CCCCC4)CC3)c2C2CCN(C(=O)OC(C)(C)C)CC2)cc1C`?
JMJD2A Tudor inh: -13%; BAZ2B block: 6%[57.1 µM]; HP1b binding inh: 21%; G9a block: -1%[59 µM]

Results for COc1ccc(N2C(=O)CC(Sc3nccc(C)n3)C2=O)cc1 (configuration not stated) ?
Sfp inh: -15%; JMJD2A Tudor inh: 11%; L3MBTL1 inh: 4%; BAZ2B block: -4%; HP1b binding inh: 60%; G9a block: -6%[59 µM]

What do the screens show for `COc1ccc(N2C(=O)/C(=C/c3cccs3)NC2=S)cc1`?
Sfp inh: 10µM*; JMJD2A Tudor inh: 79µM*; L3MBTL1 inh: -1%; BAZ2B block: inconclusive; HP1b binding inh: inconclusive; G9a block: 1.8µM*

Results for O=C1NC(=Nc2ccc3ccccc3c2)S/C1=C/c1ccco1 ?
Sfp inh: 71µM*; JMJD2A Tudor inh: inconclusive; L3MBTL1 inh: 28µM*; BAZ2B block: 20µM*; HP1b binding inh: 9%; G9a block: 50µM*

Results for COC[C@@H](O)[C@@H](OC)[C@H](OC)[C@H](Cc1c(OC)cc(OC)cc1OC)OC ?
Sfp inh: 20%

What do the screens show for `CN1CCN(c2ccc(NC(=O)c3ccc(-c4ccc(Cl)cc4)o3)cc2)CC1`?
Sfp inh: -23%; JMJD2A Tudor inh: inconclusive; BAZ2B block: 8.9µM*; HP1b binding inh: -18%

What do the screens show for `CN(C)CCCn1c(=S)[nH]c2ccccc2c1=O`?
Sfp inh: inconclusive; JMJD2A Tudor inh: 0%; L3MBTL1 inh: -16%; BAZ2B block: -5%; HP1b binding inh: 4%; G9a block: 50µM*
